Compound activity (PubChem)
A selection: hits, their analogues and other compounds. The true share with any hit is near 19%.
TDP1 cell CPT – growth inhibition of DT40 Tdp1-/-;hTDP1 cells with camptothecin (screen for TDP1 inhibitors). chicken DT40 Tdp1-/-;hTDP1 cells + 20 nM CPT, ATP luminescence, 48 h. Potency, µM (series often up to 46.2 µM), inactives show at the top dose activity change, negative = growth inhibition, most hits filed as inhibitors. 420,000 compounds, 12% hits. AID 686979; further: potency means the concentration at half of the fitted maximal effect; nearly all actives have a fitted effect of over 55% in size
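Chicken DT40 Tdp1-/- cells complemented with human TDP1, 400 cells/well, exposed to compounds plus 20 nM camptothecin for at least 48 h at 37 C; viability read as ATP content by CellTiter-Glo luminescence.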
IL-1B inflam inh – blocks inflammasome-driven IL-1 beta release | THP-1 LPS/ATP IL-1B secretion, AlphaLISA, 16 h; stronger effect = lower value | activity change, % at 57.5 µM | 360,000 compounds, 4.7% hits | AID 743279; in the data active means activity change below about -50%; inconclusive means mostly about -30% to -49%
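THP-1 cells pretreated 1 hr with compounds (up to 57.5 uM final), then stimulated with LPS (250 ng/mL final) plus ATP (1.25 mM final); secreted IL-1B measured by AlphaLISA after 16 hr, decreased signal indicating inhibition.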
HT1080 IDH1KD tx – HT-1080 IDH1 knockdown cell toxicity (counter line). Potency, µM (series often up to 46.1 µM), without a hit: at the top dose activity, negative = toxicity, actives largely listed as cytotoxic. HT-1080 IDH1 knockdown viability, ATP luminescence, 48 h. 360,000 compounds, 2% hits;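 further: potency means the concentration at half of the fitted maximal effect; 0% = DMSO wells and -100% = cell-free medium wells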
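CellTiter-Glo luminescence after 48 h compound exposure at 37 degrees C of IDH1-knockdown HT-1080 cells in 5% FBS RPMI. %Activity scaled between DMSO wells and cell-free media wells, with curves fitted and assigned curve classes.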
TDP1 cell noCPT – qHTS for Inhibitors of human tyrosyl-DNA phosphodiesterase 1 (TDP1): qHTS in cells in absence of CPT; 420,000 compounds, 15% hits; Potency, µM (top dose mostly 46.2 µM), inactives show at the top dose activity change, negative = growth inhibition, usual class: inhibitors; DT40 Tdp1-/- hTDP1 cells, no CPT, ATP luminescence, 48 h; further: potency means the concentration at half of the fitted maximal effect; nearly all actives have a fitted effect of over 55% in size
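DT40 Tdp1-/-;hTDP1 cells, no CPT (DMSO vehicle only), 400 cells/well; compounds pin-transferred; ≥48 hr, 37 °C; CellTiter-Glo 30 min RT dark, luminescence read.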
HT1080NT lethal – kills 2HG-producing HT-1080-NT fibrosarcoma cells | 360,000 compounds, 1.6% hits | Potency, µM (top dose mostly 46.1 µM), for the others: top-dose activity, negative = less viability, actives largely listed as cytotoxic | HT-1080-NT fibrosarcoma viability, CellTiter-Glo ATP luminescence, 48 h;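 further: NT is the 2HG producing partner of a matched IDH1 knockdown line; potency means the concentration at half of the fitted maximal effect; 0% = DMSO-treated cells and -100% = media-only wells without cells; nearly all actives have a fitted effect of over 55% in size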
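Viability of the 2HG-overproducing fibrosarcoma line after 48 hours of compound exposure at 37 degrees C was determined by luminescence with CellTiter-Glo, and concentration-effect curves were then fitted and categorized.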
Starred values were filed as active, the others as inactive; i = inactive; ? = inconclusive; / = not tested or not shown. Unless noted, the call rests on the fitted dose curve; in most records, active means well fitted curve in the direction sought with a large enough effect; inconclusive means small, poorly fitted or top-dose-only effect, or another doubt; inactive means no such curve, though single readings can be large; an effect the other way counts as inactive or inconclusive. Unless noted, on the % scale 0 is the no-effect control and ±100 the full control effect.

SMILES	TDP1 cell CPT	IL-1B inflam inh	HT1080 IDH1KD tx	TDP1 cell noCPT	HT1080NT lethal
CCC(C)c1ccccc1N1CC(C(=O)NCCC2=CCCCC2)CC1=O (stereo unspecified)	18µM*	-3	1%	16µM*	-2%
COC(=O)c1ccccc1N=Nc1c(N)[nH][nH]c1=O	?	-15	-9%	?	2%
Cc1nc2ncnn2c(N2CCN(c3cccc(C(F)(F)F)c3)CC2)c1C	16µM*	?	?	21µM*	?
COc1ccc2c(c1)c(C(=O)CN1CCc3ccccc3C1)c(C)n2C	?	1	-10%	21µM*	-1%
Cc1ccc(NC(=O)C(=O)NCCN2CCN(Cc3ccc([N+](=O)[O-])cc3)CC2)cc1	-28%	9	3%	?	0%
CN(C)c1ccc(NC(=S)c2ccccn2)cc1	4.6µM*	-5	?	5.2µM*	?
COc1ccc(S(=O)(=O)c2c(N)n(Cc3ccco3)c3nc4ccccc4nc23)cc1	18µM*	-6	-23%	-86%	-14%
Cc1cc(C)n(-c2nc3ccccc3c(=O)n2OCCOc2ccccc2)n1	12µM*	12	16%	18µM*	?
CS(=O)(=O)c1ncc(Cl)c(C(=O)N2CCN(c3cccc(Cl)c3)CC2)n1	1µM*	/	/	0.52µM*	/
CN(C)CC(O)c1ccc(C=Cc2ccc(Cl)cc2)cc1 (stereo unspecified)	7.3µM*	-92*	5.8µM*	7.3µM*	-5%
O=C(NCCCN1CCCC1)c1cc(Sc2ccc(F)cc2)nc2ccccc12	-21%	-52*	26µM*	-21%	21µM*
COCCN(C(=O)Nc1ccccc1OC)c1nc2ccccc2s1	-10%	-2	-13%	?	4%
COc1cccc(N2CCN(C(=O)c3ccc(Cn4c(=O)[nH]c5cc(OC)c(OC)cc5c4=O)cc3)CC2)c1	9.2µM*	/	/	4.1µM*	/
COc1ccc2nc(SCC(=O)NC3CCCCC3C)[nH]c2c1 (stereo unspecified)	16µM*	0	?	9.2µM*	?
Cn1c(SCC(=O)Nc2ccc(C(=O)O)cc2)nc2scc(-c3ccccc3Cl)c2c1=O	2%	0	-16%	-26%	-19%
COc1cc(/C=N\NC(=O)c2sc(N)nc2C)cc(OC)c1OC	?	-79*	23%	13µM*	29%
CCC(C)NC(=O)COC(=O)c1ccccc1OCC(=O)Nc1ccc(Br)cc1 (stereo unspecified)	?	1	25%	?	?
CCOc1ccc(CNC(=O)c2ccc3c(c2)sc2nc(-c4ccccc4)cn23)cc1	-17%	/	/	-13%	/
CCCCCCSc1ccc(-c2nc3cnccn3c2NC2CCCCC2)cc1	?	14	4%	?	1%
CCC1(C)COC2(OC1)C(=O)Nc1ccccc12 (stereo unspecified)	-3%	-51*	-3%	-19%	0%
CN(C(=O)c1cc2c(Cl)nc3ccccc3c2s1)c1cccc(C(F)(F)F)c1	-4%	/	/	-21%	/
COC(=O)c1c(NC(=O)c2ccc(S(=O)(=O)N3CCCCC3)cc2)sc2c1CCN(C)C2	4.6µM*	/	/	4.6µM*	/
C#Cc1cccc(Nc2nc(NC(C)C)nc3ccsc23)c1	?	-24	21µM*	21µM*	?
Nc1cc(S(=O)(=O)N2CCCCC2)ccc1Oc1ccccc1	?	4	?	10µM*	-2%
CCN(C(=O)COC(=O)c1cccnc1)c1cccc2ccccc12	?	-2	8%	?	1%
SMILES	TDP1 cell CPT	IL-1B inflam inh	HT1080 IDH1KD tx	TDP1 cell noCPT	HT1080NT lethal
OCC(O)C(O)C(O)C(O)C(O)CO (stereo unspecified)	-4%	/	/	11%	/
CN(C)C1CN(Cc2cn(Cc3ccc(Cl)cc3)nn2)S(=O)(=O)C1 (stereo unspecified)	-3%	18	10%	-20%	14%
CN(C)C(=S)Oc1ccccc1C1SCCS1	0%	-1	-7%	?	-3%
COc1cc(-c2cc(NC=O)c3ncc(-c4ccc(C(C)=O)cc4)n3c2)cc(OC)c1OC	10µM*	-59*	?	7.3µM*	?
O=C(CSc1nc2ccccc2c(=O)n1-c1cccc(C(F)(F)F)c1)NC1CC1	18µM*	?	-1%	?	-7%
Cc1ccc(Cn2c(CN3CCC(C(=O)NCC(C)c4ccccc4)CC3)cc3ccccc32)cc1 (stereo unspecified)	?	/	/	26µM*	/
COCCn1c(-c2ccc(F)cc2)nc2cccnc21	7%	4	13%	19%	20%
CCN(CC)C(=O)COc1ccc(/C=N/NC(=O)c2cc(-c3ccccc3OC)nc3ccccc23)cc1OC	?	/	-4%	?	1%
Cc1cc(C)nc(N2CCCC(C(=O)Nc3cccc(Cl)c3)C2)n1 (stereo unspecified)	?	25	2%	?	0%
O=C(N1CCOCC1)C1(S(=O)(=O)c2ccccc2)CC=CC1	-19%	12	7%	-10%	9%
CC(C)c1ccc(/C=N/NC(=O)c2ccc(-n3cnnn3)cc2)cc1	?	-19	?	12µM*	?
NC(=O)Nc1ccc(Nc2ccccc2)cc1	?	10	1%	-28%	2%
CCN1C(=O)[C@H]2[C@@H](c3ccc(-c4ccc(OC)cc4)c(OC)c3)N[C@@](Cc3ccccc3)(C(=O)OC)[C@H]2C1=O	?	-16	2%	?	10%
O=C(C(O)c1ccccc1)N1CCN(S(=O)(=O)c2ccc(OC(F)(F)F)cc2)CC1 (stereo unspecified)	-6%	0	-3%	-20%	-2%
O=C(NNC(=O)C1CC=CCC1)c1ccccc1O (stereo unspecified)	?	41	?	?	-28%
Cc1nc2c(cnn2-c2ccccc2)c(=O)[nH]1	-6%	21	19%	-7%	25%
Cc1cc(NS(=O)(=O)c2ccc(NC(=O)COc3c(C)ccc(C)c3C)cc2)nc(C)n1	-3%	/	/	21%	/
Cc1ccc(NC(=O)C2(c3cccs3)CCOCC2)cc1Cl	26µM*	/	/	?	/
O=S1(=O)CC(O)C(N2CCCCC2)C1 (stereo unspecified)	29%	9	10%	-25%	11%
CC(C)COc1ccc(C/C(N)=N/n2cnnc2)cc1	5.2µM*	11	-9%	5.8µM*	-6%
COc1ccc(C(=O)N2CCN(c3nc4cc(C)ccc4cc3C#N)CC2)c(OC)c1	16µM*	-59*	-25%	16µM*	-6%
